High-throughput results deposited in PubChem by National Center for Advancing Translational Sciences (NCATS).
Rows were chosen to be rich in hits. Some 2.8% of all compounds tested hit in one or more screens of this group.
IP6K1 inhibitor – inhibitors of human IP6K1. Q92551. IP6K1 kinase, ADP-Glo luminescence, 2 h; hits give low values. activity change, % (series mostly up to about 58 µM). actives 0.81% (n = 140,000). AID 1645851; in the data active = activity change below about -25%; also: % is scaled to controls: 0 for no effect and ±100 for the full control effect
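ADP-Glo luminescence measures ADP made by human IP6K1 during a 2 h RT reaction with ATP/IP6 (mix at 1.3 mM/130 uM); top library doses 57.5 and 19.1 uM final.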
KDM5B inh – blocks human KDM5B histone demethylase activity; Q9UGL1; KDM5B demethylase, FDH-coupled NADH fluorescence (FDH is formaldehyde dehydrogenase); Potency, µM (doses to about 57.7 µM), usual class: inhibitors; actives 2.6% (n = 220,000); AID 1347165; active = well fitted inhibition curve with a large enough effect; inconclusive = small, poorly fitted or top-dose-only effect; inactive = no such curve, though single readings can be large or run the other way; also: potency is read from the fitted curve at half-maximal effect; 0% is about no effect; nearly all actives have a fitted effect of over 70% in size
Target sequence (Q9UGL1 whole entry, looked up): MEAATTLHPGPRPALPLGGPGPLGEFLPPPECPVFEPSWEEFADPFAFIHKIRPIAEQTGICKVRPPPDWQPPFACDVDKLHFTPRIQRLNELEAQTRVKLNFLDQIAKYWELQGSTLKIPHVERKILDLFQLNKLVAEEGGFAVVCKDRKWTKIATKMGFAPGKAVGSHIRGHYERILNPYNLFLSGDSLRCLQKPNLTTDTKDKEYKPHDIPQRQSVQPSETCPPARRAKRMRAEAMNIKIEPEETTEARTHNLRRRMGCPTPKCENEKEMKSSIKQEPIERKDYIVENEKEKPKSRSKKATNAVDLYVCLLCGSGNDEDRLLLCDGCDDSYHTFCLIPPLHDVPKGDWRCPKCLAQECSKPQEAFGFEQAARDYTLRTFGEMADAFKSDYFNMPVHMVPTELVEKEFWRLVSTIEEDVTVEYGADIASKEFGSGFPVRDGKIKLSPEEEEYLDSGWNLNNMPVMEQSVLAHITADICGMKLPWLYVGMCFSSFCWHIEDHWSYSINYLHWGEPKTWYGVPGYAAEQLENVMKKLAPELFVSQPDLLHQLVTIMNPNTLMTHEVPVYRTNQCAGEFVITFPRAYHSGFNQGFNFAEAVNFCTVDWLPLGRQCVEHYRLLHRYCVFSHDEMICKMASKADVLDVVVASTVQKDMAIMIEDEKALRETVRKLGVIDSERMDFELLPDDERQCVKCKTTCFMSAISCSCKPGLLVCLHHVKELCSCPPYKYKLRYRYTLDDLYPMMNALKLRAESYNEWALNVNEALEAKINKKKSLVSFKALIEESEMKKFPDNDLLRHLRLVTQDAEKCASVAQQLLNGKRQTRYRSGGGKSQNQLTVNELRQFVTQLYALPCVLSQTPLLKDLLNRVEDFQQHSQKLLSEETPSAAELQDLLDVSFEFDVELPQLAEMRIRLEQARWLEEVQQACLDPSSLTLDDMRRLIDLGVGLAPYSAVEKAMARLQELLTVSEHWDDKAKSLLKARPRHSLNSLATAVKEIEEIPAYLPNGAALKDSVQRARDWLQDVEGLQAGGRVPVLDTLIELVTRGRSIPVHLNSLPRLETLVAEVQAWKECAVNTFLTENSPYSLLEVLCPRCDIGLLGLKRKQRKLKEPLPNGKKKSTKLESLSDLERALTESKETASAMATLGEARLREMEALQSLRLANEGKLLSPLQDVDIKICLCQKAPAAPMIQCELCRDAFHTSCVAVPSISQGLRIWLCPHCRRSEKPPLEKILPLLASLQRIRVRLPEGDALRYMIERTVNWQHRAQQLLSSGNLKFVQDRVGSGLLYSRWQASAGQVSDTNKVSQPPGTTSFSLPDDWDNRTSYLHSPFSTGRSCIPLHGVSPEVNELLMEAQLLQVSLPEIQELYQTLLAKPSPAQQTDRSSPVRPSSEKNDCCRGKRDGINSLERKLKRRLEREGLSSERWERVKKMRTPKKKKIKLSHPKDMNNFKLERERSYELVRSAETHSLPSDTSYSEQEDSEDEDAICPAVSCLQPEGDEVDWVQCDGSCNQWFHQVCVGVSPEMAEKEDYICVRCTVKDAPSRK
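qHTS format, multiple compound concentrations. Buffer 50 mM HEPES pH 7.5/0.01% Tween-20; 200 nM KDM5BΔAP final; 10 min compound preincubation; substrate-mix levels 12.5 µM peptide, 25 µM α-KG, 0.25 mM NAD⁺; 30 min RT; ΔRFU.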
An asterisk follows results filed as active; i = inactive; ? = inconclusive; nt = not tested or not shown.

SMILES	IP6K1 inhibitor	KDM5B inh
O=C(NC1CCCCCC1)C1CCN(c2ccnc3ccnn23)CC1	-4	nt
COC(=O)N1CCN(C(=O)c2nc3cccnc3n(C3CC3)c2=O)CC1	18	nt
Cc1ccc(CSc2ncc(Cl)c(C(=O)Oc3ccccc3F)n2)cc1	-24	?
c1ccc(CCCc2noc(-c3ccc(N4CCOCC4)nc3)n2)cc1	0	35µM*
CCOC(=O)[C@@H]1CN(C(=O)c2ccc3c(c2)OCCCO3)[C@H]2c3cccc(F)c3O[C@@H]12	4	nt
O=C(NCCC1CCCCC1)c1ccc2nccn2c1	-5	28µM*
CCNc1c(NC(=O)Nc2cccc(C)c2C)c(=O)oc2ccccc12	nt	i
COc1ccccc1Nc1ccnc(N2CCCC(C(=O)NCCCc3ccccc3)C2)n1 (configuration not stated)	10	nt
CCCc1noc(-c2nc(-c3ccc4c(c3)OCO4)no2)n1	2	25µM*
Cc1ccc(-c2ccc3nnc(CNC(=O)CNC(=O)c4ccccc4)n3n2)cc1	-8	32µM*
COc1ccc(-c2ccc(C(=O)NCCc3ccc(F)cc3)c(Cl)c2)nn1	-6	nt
COc1cccc(-c2cc3c(=O)n(CCNC(=O)c4ccc(F)cc4)ccn3n2)c1	-3	28µM*
O=C(c1nc(-c2ccc(Cl)cc2)c2cnccn12)N1CCOCC1	0	32µM*
CC(C)(C)c1nc(C(=O)NCCc2ccc(Cl)cc2)n2ccccc12	-5	?
CN1CCC2(C1)CN(Cc1ccccc1)c1ccc(C(=O)NC3CC3)cc12 (configuration not stated)	-4	35µM*
O=C(c1ccc(C(F)(F)F)cc1)N1CCN(C(=O)c2nc3cccnc3n(CCc3ccccc3)c2=O)CC1	1	nt
CCCc1noc(-c2cccn3c(CNC(=O)c4ccc(C)cc4C)nnc23)n1	11	?
Cc1nc(-c2cccc(Cl)c2)n(Cc2cc(=O)n3ccccc3n2)c(=O)c1CCO	1	32µM*
CCOc1cccc(-c2nc(C(=O)NCc3ccc4c(c3)OCO4)cs2)c1	-7	25µM*
Cc1c(-c2ccccc2)oc2c(C(=O)OCC(=O)OC(C)(C)C)cccc2c1=O	nt	i
O=C1COCC2(CN1Cc1cccc(OC(F)(F)F)c1)CN(c1nccs1)C2	7	i
CN1CCN(C(=O)c2ccc3nnc(C4CCCC4)n3c2)CC1	2	nt
Cc1noc(C)c1-c1cnc(Nc2ccccc2)c2c1CCO2	-7	35µM*
O=C(c1ccc2nccn2c1)N1CCC(Cc2ccccc2)CC1	18	nt
Cc1cc(C)cc(NC(=O)c2cc(-c3ccc[nH]3)n[nH]2)c1	22	i
SMILES	IP6K1 inhibitor	KDM5B inh
O=C(NC1CCN(C(=O)c2ccc(-c3cncnc3)cc2)CC1)c1ccc(Cl)cc1	2	nt
Cc1ccccc1-c1cc(O)c2c(c1)CN(C(=O)C1CCNCC1)CCO2	5	i
O=C1NC2(CCN([S+](=O)([O-])c3cccc(C(F)(F)F)c3)C2)COc2ccccc21 (configuration not stated)	16	i
Cn1ccc(Nc2nccc3c(=O)cc(-c4cn[nH]c4)oc23)n1	-16	i
COc1ccc(OCC2(C)COc3ccc(C(=O)Nc4ccccc4)cc3N2)cc1 (configuration not stated)	1	28µM*
O=C(NCc1ccccc1)C1CCCCN1Cc1ccc(-c2ccsc2)cc1 (configuration not stated)	-2	nt
CC(C)Oc1cccc2c1c(NC(=O)CN1CCCC1=O)nn2-c1cccc(F)c1	10	i
COc1ccccc1CNC(=O)c1cc2n(n1)CC(c1ccc3c(c1)OCO3)OC2 (configuration not stated)	0	25µM*
Cc1ccc(NC(=O)C2CCN(c3cc(C(F)(F)F)ncn3)CC2)cc1	14	25µM*
O=[S+]1([O-])NC2(CCN(Cc3ccc(Cl)s3)CC2)COc2ccccc21	-9	71µM*
COc1ccc(-c2ccccc2C(=O)N(C(C)C)C(C)C)c2cccnc12	4	?
COc1ccc2nc(Nc3nc(C)c(Cc4ccc(Cl)cc4)c(=O)[nH]3)nc(C)c2c1	nt	i
Cc1cc(OCc2nnc(SCc3ccc(Cl)cc3)n2C)ccc1Cl	nt	i
Cc1ncccc1-c1nc2cc(C(=O)N3CCCCC3)ccc2o1	-1	nt
Nc1cccn2nc(-c3ccccc3)nc12	12	28µM*
O=C1CCN(C[C@@H](O)COCc2ccccc2)c2cc3c(cc2CN1C1CCCC1)OCO3	15	nt
CCc1ccc(-n2nc(C)c3c(C(=O)N4CCN(c5ccccc5)CC4)cc(C)nc32)cc1	-5	i
O=C1CCN(CC(O)Cc2ccccc2)c2ccccc2CN1Cc1ccccc1 (configuration not stated)	-3	nt
COCCNC(=O)c1ccc2nnc(Cc3ccco3)n2c1	1	nt
Cc1cccc(-n2nc(-c3c(C)nc4scc(CC(=O)NC(C)C(C)C)n4c3=O)cc2C)c1C (configuration not stated)	-5	?
COc1ccc(OC)c(-c2cc(-c3ccccc3)nc3c(C)noc23)c1	12	35µM*
CCn1cnc2c1c(=O)n(CC(=O)Nc1ccc(OC)c(OC)c1)c(=O)n2Cc1ccccc1	nt	i
CCc1noc(-c2cccn3c(CNC(=O)Cc4cccc(OC)c4)nnc23)n1	-1	?
O=C(c1cc(-c2cccc(C(F)(F)F)c2)c2nncn2n1)N1CCC(c2ccccc2)CC1	20	nt
COc1ccc(C(=O)NCC(=O)N2CCCCCCNC(=O)CC2c2ccccc2)cc1 (configuration not stated)	0	i
SMILES	IP6K1 inhibitor	KDM5B inh
COC(=O)C[C@H]1c2cccnc2C(=O)N(C)[C@@H]1C(=O)NCCc1ccccc1	4	nt
Cn1c(=O)[nH]c(=O)c2c1nc(N1CCN(c3cccc(Cl)c3)CC1)n2Cc1ccccc1	nt	i
Cc1ccc(-c2cccc(CN3CCCC(NC(=O)Cc4ccccn4)C3)c2)cc1Cl (configuration not stated)	-2	nt
COc1ccc2[nH]c(C(=O)N3C[C@@H](CO)[C@H](c4ccncc4)C3)cc2c1	-10	32µM*
O=C(NCc1ccccn1)c1ccc2nc(-c3cccnc3Cl)oc2c1	10	nt
N#Cc1ccccc1-c1cc2c(ccn2Cc2ccncc2)c(N2CCOCC2)n1	5	?
O=C(Cc1ccc2c(c1)OCO2)N1CCc2onc(-c3cccc(F)c3)c2C1	5	i
Cc1ccc(-c2nc(C(=O)NCc3ccc4c(c3)OCO4)no2)cc1	0	i
CNC(=O)[C@@H]1CN(S(=O)(=O)c2ccc(F)c(C)c2)C[C@H]1C1CCN(C)CC1	-12	22µM*
O=C1Nc2ccccc2CN(Cc2ccccc2)C12CCNC2 (configuration not stated)	-15	?
CCCCOc1ccc(-c2nc(C3CC(=O)N(c4ccc(F)cc4)C3)no2)cc1 (configuration not stated)	-8	32µM*
O=C(NCc1ccc(F)cc1F)C1CCCCN1Cc1ccc(-c2ccsc2)cc1 (configuration not stated)	4	nt
Cc1ccccc1OCC(=N)N	nt	i
CC(C)NC(=O)NCC1Cn2cccc2CN1C (configuration not stated)	-2	?
C[S+](=O)([O-])CCn1ncc2cc(OCc3cccc(-c4ccccc4F)c3)ccc21	-8	?
